Rows were chosen to be rich in hits. Some 8.1% of all compounds tested hit in one or more screens of this group.
ELG1 DNA repair: ELG1-dependent DNA repair inhibition. HEK293T ELG1-luciferase reporter, luminescence, 16 h; DNA damage induced by 5-fluorouridine. Potency, µM (doses to about 46.1 µM), without a hit: at the top dose activity change, negative = inhibition, most hits filed as inhibitors. 330,000 compounds, 2.3% hits; note: % is set by controls: 0 for no effect and ±100 for the full control effect; nearly all actives have a fitted effect of over 55% in size
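Cells (2,000 per well) received 5-fluorouridine plus test compound or DMSO and were incubated 16 hr at 37 °C, 5% CO2. Luciferase activity was read by luminescence 30 min after ONE-Glo addition; signal suppression marked inhibition of damage-induced ELG1 function.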
MCF10A rerep: DNA re-replication induction in MCF 10a cells; MCF 10A DNA re-replication, Hoechst nuclear intensity, 48 h; Potency, µM (series often up to 46.1 µM), without a hit: at the highest dose activity, positive = re-replication, hits mostly activators; 350,000 compounds, 2.9% hits; AID 624296; note: % of control where 0% means no effect; nearly all actives have a fitted effect of over 50% in size
KB-3-1 tox: KB-3-1 parental cell cytotoxicity; KB-3-1 viability, CellTiter-Glo ATP luminescence, 72 h; Potency, µM (doses to about 46.1 µM), hits mostly cytotoxic; 400,000 compounds, 1.4% hits; note: % is set by controls: 0 for no effect and ±100 for the full control effect; nearly all actives have a fitted effect of over 60% in size
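Cytotoxicity measured as CellTiter-Glo luminescence after 72 h at 37 C. Compound titrations were pinned onto drug-naive KB-3-1 parental adenocarcinoma cells grown in DMEM with 10% FBS, and normalized data fitted to concentration-response curves.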
SW480 rereplic: induces DNA re-replication in SW480 colon adenocarcinoma cells; 340,000 compounds, 1.8% hits; SW480 DNA re-replication, Hoechst DNA content imaging, 48 h; AID 624297; Potency, µM (doses to about 46.1 µM), inactives show top-dose re-replication activation, usual class: activators; note: % of control where 0% means no effect; nearly all actives have a fitted effect of over 55% in size
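DNA re-replication was detected as more nuclei of elevated Hoechst intensity after 48 hr exposure to compound (23 nL pinned per well of 250 cells).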
KB-V1 MDR tox: KB-V1 MDR subline cytotoxicity | KB-V1 MDR cells viability, CellTiter-Glo, 72 h | Potency, µM (titrated, usually from 46.1 µM), most hits filed as cytotoxic | 400,000 compounds, 3.4% hits | AID 1347076; note: % is set by controls: 0 for no effect and ±100 for the full control effect; nearly all actives have a fitted effect of over 60% in size
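Cytotoxicity toward P-gp-expressing KB-V1 cells was determined as loss of CellTiter-Glo luminescence after 72 h at 37 degrees C. Compounds were tested in quantitative HTS format across a concentration range, with curves fitted to normalized data.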
An asterisk follows results filed as active. Calls come from the whole dose curve; as a rule, active = well fitted curve in the direction sought with a large enough effect; inconclusive = small, poorly fitted or top-dose-only effect, or another doubt; inactive = no such curve, though single readings can be large; an effect the other way counts as inactive or inconclusive. Potency is the fitted concentration of half-maximal effect.

Cn1c2c(c(=O)n(C)c1=O)C(C(F)(F)F)(C(F)(F)F)N=C(c1ccccc1Cl)N2 was read as ELG1 DNA repair inconclusive, MCF10A rerep 4%, KB-3-1 tox inconclusive, SW480 rereplic -3% and KB-V1 MDR tox inconclusive.
Screening Cc1csc2nc3cc(C(N)=O)ccc3c(=O)n12 returned ELG1 DNA repair inconclusive, MCF10A rerep -5%, KB-3-1 tox inactive, SW480 rereplic -43% and KB-V1 MDR tox inconclusive.
`O=C(Nc1ccccn1)c1ccc(S(=O)(=O)N2CCCC2)cc1` gave ELG1 DNA repair inconclusive, MCF10A rerep inconclusive, KB-3-1 tox inactive, SW480 rereplic 39% and KB-V1 MDR tox inactive.
C=CCn1c(SCC(=O)N2CCc3ccccc3C2)nc2sc(CC)cc2c1=O was read as ELG1 DNA repair 23µM*, MCF10A rerep 15%, KB-3-1 tox inactive, SW480 rereplic -1% and KB-V1 MDR tox inactive.
`O=C(c1cccc(COCC(F)(F)C(F)F)c1)N1CCN(c2ccccc2)CC1` gave MCF10A rerep 1%, KB-3-1 tox inactive, SW480 rereplic 0% and KB-V1 MDR tox 15µM*.
O=C(CSc1nc2ccccc2nc1SCC(=O)N1CCOCC1)N1CCOCC1 was read as ELG1 DNA repair 3%, MCF10A rerep -2%, KB-3-1 tox inactive, SW480 rereplic -7% and KB-V1 MDR tox inconclusive.
For Cc1cc(C)cc(OCC(O)CN2CCC(CN3C(=O)c4cccc5cccc(c45)C3=O)CC2)c1 (stereo not given) the results were ELG1 DNA repair inconclusive, MCF10A rerep inconclusive, KB-3-1 tox inconclusive, SW480 rereplic 17% and KB-V1 MDR tox 5.8µM*.
`O=c1c2ccccc2nnn1CSc1ccc2ccccc2n1` gave ELG1 DNA repair inconclusive, MCF10A rerep inconclusive, KB-3-1 tox inactive, SW480 rereplic 65% and KB-V1 MDR tox 23µM*.
COc1cnn(-c2cccc(C)c2)c(=O)c1Cl was read as ELG1 DNA repair inconclusive, MCF10A rerep inconclusive, KB-3-1 tox inactive, SW480 rereplic inconclusive and KB-V1 MDR tox inactive.
C[C@H]1CN([C@@H](C)CO)C(=O)CCCn2nncc2CO[C@H]1CN(C)C(=O)c1ccncc1 was read as KB-3-1 tox inactive and KB-V1 MDR tox inactive.
`O=C(NCc1nnc(SCC(=O)N2CCCCC2)o1)c1ccc(F)cc1` gave ELG1 DNA repair -2%, MCF10A rerep -10%, KB-3-1 tox inactive, SW480 rereplic -21% and KB-V1 MDR tox inactive.
`Cc1c(NC(=O)/C=C/c2cn(-c3ccccc3)nc2-c2ccccc2)c(=O)n(-c2ccccc2)n1C` gave ELG1 DNA repair inconclusive, MCF10A rerep 7%, KB-3-1 tox inactive, SW480 rereplic -10% and KB-V1 MDR tox inactive.
For C[C@@H]1CN([C@@H](C)CO)C(=O)CCCn2nncc2CO[C@H]1CN(C)C(=O)c1ccc(N2CCN(C)CC2)cc1 the results were KB-3-1 tox inactive and KB-V1 MDR tox inactive.
CC(C)(C)c1nc(N2CCN(C(=O)c3ccco3)CC2)c2nnn(Cc3ccccc3)c2n1 was read as ELG1 DNA repair inconclusive, MCF10A rerep 8.2µM*, KB-3-1 tox inconclusive, SW480 rereplic inconclusive and KB-V1 MDR tox inconclusive.
`COC(=O)CCSc1nc(N2CCOCC2)c2c(c1C#N)CC(C)(C)OC2` gave ELG1 DNA repair inconclusive, MCF10A rerep -4%, KB-3-1 tox inactive, SW480 rereplic 0% and KB-V1 MDR tox inactive.
`CCOc1ccc(S(=O)(=O)NCc2ccccn2)cc1NC(=O)c1ccccc1F` gave ELG1 DNA repair -1%, MCF10A rerep inconclusive, KB-3-1 tox inconclusive, SW480 rereplic 0.82µM* and KB-V1 MDR tox inconclusive.
`COc1ccc(-c2nc(C)c(CCNS(=O)(=O)c3ccc(F)cc3)s2)cc1OC` gave KB-3-1 tox inconclusive and KB-V1 MDR tox 9.2µM*.
For Cc1ccc2c(c1)N(C(=O)CCC(=O)Nc1ccc(F)cc1F)CC(C)O2 (stereo not given) the results were KB-3-1 tox inactive and KB-V1 MDR tox inactive.
For Cc1nonc1OCCNC(=O)C12CC3CC(CC(C3)C1)C2 the results were ELG1 DNA repair 3%, MCF10A rerep 0%, KB-3-1 tox inactive, SW480 rereplic inconclusive and KB-V1 MDR tox 23µM*.
Screening NNC(=O)c1ccc(Cn2cccn2)o1 returned ELG1 DNA repair 6%, MCF10A rerep inconclusive, KB-3-1 tox inactive, SW480 rereplic 2.3µM* and KB-V1 MDR tox inactive.
Cc1cc2c(cc1C)C(c1ccccc1F)CC(=O)N2 (stereo not given) was read as ELG1 DNA repair inconclusive, MCF10A rerep 24%, KB-3-1 tox 5.8µM*, SW480 rereplic inconclusive and KB-V1 MDR tox inconclusive.
`Cc1cc(C(=O)N/N=C/c2ccc3c(c2)OCO3)c2ccccc2n1` gave ELG1 DNA repair inconclusive, MCF10A rerep inconclusive, KB-3-1 tox 2.6µM*, SW480 rereplic 10µM* and KB-V1 MDR tox inconclusive.
For O=C(Cn1cnc2sc3c(c2c1=O)CCCC3)NCC(=O)Nc1c(F)cccc1F the results were ELG1 DNA repair 1%, MCF10A rerep -3%, KB-3-1 tox inactive, SW480 rereplic 16µM* and KB-V1 MDR tox inactive.
`Cc1ccc(S(=O)(=O)N(C)CC(=O)Nc2ccccc2)cc1` gave ELG1 DNA repair -12%, MCF10A rerep -3%, KB-3-1 tox inactive, SW480 rereplic 0% and KB-V1 MDR tox inactive.
For O=c1[nH]c2ccccc2c2oc(CCl)nc12 the results were ELG1 DNA repair inconclusive, MCF10A rerep 21µM*, KB-3-1 tox inactive, SW480 rereplic -5% and KB-V1 MDR tox inconclusive.
COC(=O)C1=C(C)NC(C)=C(C(=O)OC(C)(C)CN(C)CCC(c2ccccc2)c2ccccc2)C1c1cccc([N+](=O)[O-])c1 (stereo not given) was read as MCF10A rerep 15% and SW480 rereplic 12µM*.
Screening Cc1ccccc1NC(=O)Cn1nnc(-c2ccc(CN3CCC(C)CC3)cc2)n1 returned ELG1 DNA repair 0%, MCF10A rerep 0%, KB-3-1 tox inactive, SW480 rereplic -4% and KB-V1 MDR tox inconclusive.
Screening Cc1ccc2[nH]c(=O)c(CN(C(=O)c3cccs3)c3ccccc3)cc2c1 returned ELG1 DNA repair inconclusive, MCF10A rerep 15%, KB-3-1 tox inconclusive, SW480 rereplic 0% and KB-V1 MDR tox 3.3µM*.
Screening CS(=O)(=O)N1CCN(c2ccc([N+](=O)[O-])cc2F)CC1 returned ELG1 DNA repair 2%, MCF10A rerep 21%, KB-3-1 tox inactive, SW480 rereplic -4% and KB-V1 MDR tox inactive.
`CCn1c(SCC(=O)Nc2cccc(S(=O)(=O)N(C)c3ccccc3)c2)nnc1C1CC1` gave ELG1 DNA repair -6%, MCF10A rerep 12%, KB-3-1 tox inactive, SW480 rereplic 3% and KB-V1 MDR tox 21µM*.
Screening CC(=O)c1sc(Nc2nc3cc4c(cc3s2)OCO4)nc1C returned ELG1 DNA repair inconclusive, MCF10A rerep 18µM*, KB-3-1 tox inactive, SW480 rereplic 21µM* and KB-V1 MDR tox inconclusive.
